# Laboratory results: PubChem BioAssay (NCATS)
# Results filed as inconclusive are left out. Values without a mark were called inactive. Calls come from the whole dose curve; as a rule, active = well fitted cell-killing curve with a large enough effect; inconclusive = small, poorly fitted or top-dose-only effect, or effect the other way; inactive = flat fitted curve, though single readings scatter.
# Test system: JEG-3
# Test: Primary qHTS to identify gynecologic anti-cancer compounds using libraries of approved drugs and bioactive compounds (AID 1345084); note: nearly all actives have a fitted effect of over 55% in size
# Details: Gynecologic cancer cell panel viability, ATPlite luminescence, 48 h; series mostly up to 57.5 µM; activity change, negative = cytotoxicity: at the top concentration
# Outline: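 Luminescence from the ATPlite ATP-monitoring reagent indicates viable cell number; lower signal means cytotoxicity. Cells received compound 16 h after seeding and were exposed for 48 h across five concentrations.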
# % is set by controls: 0 for no effect and ±100 for the full control effect.
row,Structure (SMILES),"activity change, negative = cytotoxicity"
1,CCC(C)/C=C(C)/C=C/C1=CC2=C(Cl)C(=O)C(C)(OC(C)=O)C(=O)C2=CO1 (centres undefined),6.9% [at 38.5 µM]
2,CC1=CC2OC3[C@H](O)C[C@@](C)([C@]34CO4)[C@@]2(CO)[C@H](O)C1=O (some centres undefined),-9.43%
3,C=C1[C@@H](C)[C@H]2[C@H](Cc3ccccc3)NC(=O)[C@]23OC(=O)/C=C/C(=O)CCC[C@@H](C)C/C=C/[C@H]3[C@@H]1O,25.8%
4,CC(C)(C)[C@]1(O)C[C@@H]2OC(=O)C[C@@]23C(=O)O[C@@H]2OC(=O)[C@@H](O)[C@]213,5.43% [at 38.5 µM]
5,CNC(=O)c1cc(C#N)cc(C)c1NC(=O)c1cc(Br)nn1-c1ncccc1Cl,3.01%
6,OCc1nnc2n1-c1ccc(Cl)cc1C(c1ccccc1Cl)=NC2,6.43%
7,CC[C@@H]1C[C@H]2CC[C@H](O2)[C@H](C)C(=O)O[C@@H](C)C[C@@H]2CC[C@@H](O2)[C@@H](C)C(=O)O[C@H](CC)C[C@H]2CC[C@H](O2)[C@H](C)C(=O)O[C@@H](C)C[C@@H]2CC[C@@H](O2)[C@@H](C)C(=O)O1,-1.66% [at 25.3 µM]
8,CO[C@H]1C[C@H](O[C@H]2CC[C@@]3(C)C(=CCC4C3CC[C@]3(C)[C@@H](C5=CC(=O)OC5)CC[C@]43O)C2)O[C@@H](C)[C@@H]1O[C@@H]1O[C@H](CO[C@@H]2O[C@H](CO)[C@@H](O)[C@H](O)[C@H]2O)[C@@H](O)[C@H](O)[C@H]1O (some centres undefined),16.2% [at 11.6 µM]
9,C=C1[C@@H](C)[C@H]2[C@H](Cc3ccccc3)NC(=O)[C@]23[C@H](OC(C)=O)/C=C/[C@](C)(O)C(=O)[C@@H](C)C/C=C/[C@H]3[C@@H]1O,20.7%
